# Where “and” joins values, the source holds several entries; their conditions need not be identical. Equal values may be shown once. Read-outs that look alike come from different tables or passages of the source.
# Tests used:
# MST1 = system: T1, MST1; details: concentration: 1 μM, replicates: in singlicate, n = 1
# T1 construct: gene STK4
# MST2 = system: T2, MST2; details: concentration: 1 μM, replicates: in singlicate; n = 1
# T2 construct: gene STK3
# MST3 = system: T3, MST3; details: concentration: 1 μM, replicates: in singlicate, n = 1
# T3 construct: gene STK24
# MST4 = details: concentration: 1 μM, replicates: in singlicate, n = 1
# MTOR = details: concentration: 1 μM, replicates: in singlicate, n = 1
# MUSK = details: concentration: 1 μM, replicates: in singlicate, n = 1
# MYLK2 = details: concentration: 1 μM, replicates: in singlicate, n = 1
# MYLK4 = details: concentration: 1 μM, replicates: in singlicate, n = 1
# MYLK = details: concentration: 1 μM, replicates: in singlicate, n = 1
# MYO3A = details: concentration: 1 μM, replicates: in singlicate, n = 1
# MYO3B = details: concentration: 1 μM, replicates: in singlicate; n = 1
# NDR1 = system: T4, NDR1; details: concentration: 1 μM, replicates: in singlicate, n = 1
# T4 construct: gene STK38
# NDR2 = details: concentration: 1 μM, replicates: in singlicate, n = 1
# NEK10 = details: concentration: 1 μM, replicates: in singlicate, n = 1
# NEK11 = details: concentration: 1 μM, replicates: in singlicate, n = 1
# NEK1 = details: concentration: 1 μM, replicates: in singlicate, n = 1
# NEK2 = details: concentration: 1 μM, replicates: in singlicate; n = 1
# NEK3 = details: concentration: 1 μM, replicates: in singlicate, n = 1
# NEK4 = details: concentration: 1 μM, replicates: in singlicate; n = 1
# NEK5 = details: concentration: 1 μM, replicates: in singlicate, n = 1
# 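Also: KINOMEscan kinase panel screen.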
smiles,measurement,setting,value
CN(C1=C(c2ccccc2)C(=O)NC1=O)c1ccccc1 [SB-334860],%Inh,MST1,0%
same,%Inh,MST2,6%
same,%Inh,MST3,7%
same,%Inh,MST4,0%
same,%Inh,MTOR,28%
same,%Inh,MUSK,0%
same,%Inh,MYLK2,11%
same,%Inh,MYLK4,19%
same,%Inh,MYLK,11%
same,%Inh,MYO3A,33%
same,%Inh,MYO3B,0%
same,%Inh,NDR1,26%
same,%Inh,NDR2,24%
same,%Inh,NEK10,15%
same,%Inh,NEK11,0%
same,%Inh,NEK1,8%
same,%Inh,NEK2,0%
same,%Inh,NEK3,9%
same,%Inh,NEK4,0%
same,%Inh,NEK5,23%
Cc1c2ccc(N(C)c3ccnc(Nc4cccc(S(N)(=O)=O)c4)n3)cc2nn1Cc1ccccc1.Cl.Cl [GW787226],%Inh,MST1,32%
same,%Inh,MST2,13%
same,%Inh,MST3,0%
same,%Inh,MST4,0%
same,%Inh,MTOR,0%
same,%Inh,MUSK,33%
same,%Inh,MYLK2,0%
same,%Inh,MYLK4,0%
same,%Inh,MYLK,0%
same,%Inh,MYO3A,0%
same,%Inh,MYO3B,41%
same,%Inh,NDR1,51%
same,%Inh,NDR2,1%
same,%Inh,NEK10,0%
same,%Inh,NEK11,0%
same,%Inh,NEK1,32%
same,%Inh,NEK2,0%
same,%Inh,NEK3,22%
same,%Inh,NEK4,6%
same,%Inh,NEK5,0%
[2H]C([2H])(c1cccc(C(F)(F)F)c1C)n1ccn2c(=O)nc(N3CCOCC3)cc12 [GSK2336394],%Inh,MST1,2%
same,%Inh,MST2,0%
same,%Inh,MST3,11%
same,%Inh,MST4,0%
same,%Inh,MTOR,18%
same,%Inh,MUSK,8%
same,%Inh,MYLK2,0%
same,%Inh,MYLK4,0%
same,%Inh,MYLK,12%
same,%Inh,MYO3A,4%
same,%Inh,MYO3B,0%
same,%Inh,NDR1,0%
same,%Inh,NDR2,0%
same,%Inh,NEK10,7%
same,%Inh,NEK11,0%
same,%Inh,NEK1,0%
same,%Inh,NEK2,0%
same,%Inh,NEK3,1%
same,%Inh,NEK4,27%
same,%Inh,NEK5,4%
Fc1ccc(-c2ncn(CCCN3CCOCC3)c2-c2cccnc2)cc1 [SB-211743],%Inh,MST1,12%
same,%Inh,MST2,40%
same,%Inh,MST3,0%
same,%Inh,MST4,0%
same,%Inh,MTOR,0%
same,%Inh,MUSK,20%
same,%Inh,MYLK2,1%
same,%Inh,MYLK4,0%
same,%Inh,MYLK,0%
same,%Inh,MYO3A,0%
same,%Inh,MYO3B,17%
same,%Inh,NDR1,33%
same,%Inh,NDR2,10%
same,%Inh,NEK10,14%
same,%Inh,NEK11,0%
same,%Inh,NEK1,0%
same,%Inh,NEK2,0%
same,%Inh,NEK3,15%
same,%Inh,NEK4,0%
same,%Inh,NEK5,0%
NCCNS(=O)(=O)c1ccc(-c2ccnc3[nH]ccc23)cc1 [GSK977617],%Inh,MST1; 1 µM,26% and 0%
same,%Inh,MST2,0%
same,%Inh,MST3; 1 µM,27% and 17%
same,%Inh,MST4; 1 µM,13% and 0%
same,%Inh,MTOR; 1 µM,29% and 12%
same,%Inh,MUSK; 1 µM,30% and 35%
same,%Inh,MYLK2; 1 µM,75% and 42%
same,%Inh,MYLK4; 1 µM,99.9% and 99.7%
same,%Inh,MYLK; 1 µM,74% and 59%
same,%Inh,MYO3A; 1 µM,37% and 16%
same,%Inh,MYO3B,0%
same,%Inh,NDR1; 1 µM,70% and 58%
same,%Inh,NDR2; 1 µM,77% and 60%
same,%Inh,NEK10; 1 µM,69% and 53%
same,%Inh,NEK11; 1 µM,24% and 0%
same,%Inh,NEK1; 1 µM,62% and 44%
same,%Inh,NEK2,0%
same,%Inh,NEK3; 1 µM,14% and 0%
same,%Inh,NEK4,0%
same,%Inh,NEK5; 1 µM,44% and 25%
CCc1nc(-c2cccc(C)c2)c(-c2ccnc(NCc3ccccc3)c2)s1,%Inh,MST1,4%
same,%Inh,MST2,0%
same,%Inh,MST3,4%
same,%Inh,MST4,0%
same,%Inh,MTOR,12%
same,%Inh,MUSK,12%
same,%Inh,MYLK2,0%
same,%Inh,MYLK4,0%
same,%Inh,MYLK,0%
same,%Inh,MYO3A,0%
same,%Inh,MYO3B,0%
same,%Inh,NDR1,0%
same,%Inh,NDR2,0%
same,%Inh,NEK10,0%
same,%Inh,NEK11,0%
same,%Inh,NEK1,7%
same,%Inh,NEK2,0%
same,%Inh,NEK3,24%
same,%Inh,NEK4,0%
same,%Inh,NEK5,0%
COc1cc2c(cc1OCCN1CCN(C)CC1)ncc1c3ccc(C#N)cc3[nH]c21,%Inh,MST1,0%
same,%Inh,MST2,30%
same,%Inh,MST3,36%
same,%Inh,MST4,0%
same,%Inh,MTOR,38%
same,%Inh,MUSK,0%
same,%Inh,MYLK2,72%
same,%Inh,MYLK4,75%
same,%Inh,MYLK,26%
same,%Inh,MYO3A,0%
same,%Inh,MYO3B,0%
same,%Inh,NDR1,52%
same,%Inh,NDR2,0%
same,%Inh,NEK10,15%
same,%Inh,NEK11,0%
same,%Inh,NEK1,0%
same,%Inh,NEK2,48%
same,%Inh,NEK3,33%
same,%Inh,NEK4,0%
same,%Inh,NEK5,0%
COc1ccc(COc2cc(-n3cnc4ccccc43)sc2C(N)=O)cc1 [GSK1024304],%Inh,MST1,0%
same,%Inh,MST2,0%
same,%Inh,MST3,0%
same,%Inh,MST4,0%
same,%Inh,MTOR,0%
same,%Inh,MUSK,14%
same,%Inh,MYLK2,0%
same,%Inh,MYLK4,0%
same,%Inh,MYLK,0%
same,%Inh,MYO3A,0%
same,%Inh,MYO3B,0%
same,%Inh,NDR1,6%
same,%Inh,NDR2,0%
same,%Inh,NEK10,19%
same,%Inh,NEK11,0%
same,%Inh,NEK1,0%
same,%Inh,NEK2,0%
same,%Inh,NEK3,0%
same,%Inh,NEK4,0%
same,%Inh,NEK5,7%
O=c1cc(N2CCOCC2)nc2n(Cc3cccc4ccccc34)ccn12 [GSK2333389],%Inh,MST1,0%
same,%Inh,MST2,9%
same,%Inh,MST3,0%
same,%Inh,MST4,0%
same,%Inh,MTOR,0%
same,%Inh,MUSK,0%
same,%Inh,MYLK2,0%
same,%Inh,MYLK4,0%
same,%Inh,MYLK,0%
same,%Inh,MYO3A,0%
same,%Inh,MYO3B,0%
same,%Inh,NDR1,0%
same,%Inh,NDR2,0%
same,%Inh,NEK10,0%
same,%Inh,NEK11,0%
same,%Inh,NEK1,0%
same,%Inh,NEK2,6%
same,%Inh,NEK3,0%
same,%Inh,NEK4,6%
same,%Inh,NEK5,0%
COC(=O)Nc1nc2cc(Oc3ccc(NC(=O)Nc4cc(F)ccc4F)cc3)ccc2[nH]1.Cl [GW701424],%Inh,MST1,0%
same,%Inh,MST2,0%
same,%Inh,MST3,6%
same,%Inh,MST4,0%
same,%Inh,MTOR,15%
same,%Inh,MUSK,99.1%
same,%Inh,MYLK2,0%
same,%Inh,MYLK4,0%
same,%Inh,MYLK,0%
same,%Inh,MYO3A,33%
same,%Inh,MYO3B,0%
same,%Inh,NDR1,26%
same,%Inh,NDR2,0%
same,%Inh,NEK10,8%
same,%Inh,NEK11,7%
same,%Inh,NEK1,0%
same,%Inh,NEK2,0%
same,%Inh,NEK3,0%
same,%Inh,NEK4,0%
same,%Inh,NEK5,3%

# Reference: publication PMC5540273 (PLoS ONE, 2017)
